In all, about 260,000 compounds went through this assay and about 1,500 (0.58%) were called active. Inconclusive results (about 5%) are left out.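 How the source made its calls: active means inhibition above a set limit at one or more doses, reproduced on every date tested; inconclusive means results disagree between test dates, or hit never tested in dose response; inactive means the rest.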 The list is a sample of the results. Potency and affinity values are given separately.
Biological target: Virion infectivity factor (Human immunodeficiency virus type 1 group M subtype B (isolate BH10)) + Virion infectivity factor (Human immunodeficiency virus type 1 group M subtype B (isolate BRU/LAI)) + Virion infectivity factor (Human immunodeficiency virus type 1 group M subtype B (isolate PCV12)) + Virion infectivity factor (Human immunodeficiency virus type 1 group M subtype B (isolate HXB2)) + DNA dC->dU-editing enzyme APOBEC-3G (Homo sapiens) (UniProt P69720+P69721+P69722+P69723+Q9HC16)
Assay: HIV-1 Vif–A3G interaction blockers – biochemical, TR-FRET, GST-Vif 1-94, biotin-A3G peptide, dose response retest, primary screen (AID 1117319);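 further: Vif residues 1-94 fused to GST binding biotinylated APOBEC3G peptide 110-148; 0% = full assay without inhibitor and 100% = GST in place of GST-Vif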
Settings: TR-FRET GST-Vif / biotin-A3G peptide binding; active compounds read high

Row | Compound | inhibition
1 | O=C(Cc1ccccc1)NC(Nc1cccc2ccccc12)C(Cl)(Cl)Cl (stereo not drawn) | -5.91% (inactive)
2 | CC(C)(C)NC(NC(=O)Cc1ccccc1)C(Cl)(Cl)Cl (stereo not drawn) | 2.28% (inactive)
3 | CN(CCC1CCOCC1)C(=O)C1CCC(=O)N(CCc2ccc(Cl)cc2)C1 (stereo not drawn) | -0.45% (inactive)
4 | CN1/C(=C\C=Nc2ccccc2)C(C)(C)c2ccccc21 | 13.4% (inactive)
5 | CN1/C(=C\C=Nc2ccc3ccccc3c2)C(C)(C)c2ccccc21 | 15.9% (inactive)
6 | Cc1nc2ccccc2nc1-c1ccc([N+](=O)[O-])cc1 | 3.82% (inactive)
7 | COc1cc2c3c(c1OC)C1(C=CC(=O)C=C1)CC3N(C(C)=O)CC2 (stereo not drawn) | 25.2% (inactive)
8 | COc1cc2c3c(c1OC)C1(C=CC(=O)C=C1)CC3N(C(=O)c1ccccc1)CC2 (stereo not drawn) | 16.3% (inactive)
9 | O=S(=O)(Nc1ccccc1)c1ccc(-c2cnc(C3CC3)o2)cc1 | 5.89% (inactive)
10 | COC(=O)c1c(C(=O)OC)c(C)n(Cc2ccco2)c1C | 1.05% (inactive)
11 | COc1cccc(=O)c2c(C)n(CC(=O)c3ccccc3)c(C)c12 | 19.6% (inactive)
12 | CCOc1ccccc1N1CCN(Cc2ccco2)CC1 | 0.19% (inactive)
13 | CCOc1ccccc1N1C(=O)c2ccc(C(=O)O)cc2C1=O | -5.01% (inactive)
14 | CCOc1ccc2c(C)c(C)c(=O)oc2c1OCC | -2.36% (inactive)
15 | CCOc1cccc2cc(C(C)=O)oc12 | -1.92% (inactive)
16 | COc1cccc(-n2c(C)c3c(OC)cccc(=O)c3c2C)c1 | 31.7% (inactive)
17 | CCOc1ccccc1OCC(=O)O | 2.95% (inactive)
18 | CCN(CC(=O)Nc1c(F)cccc1F)C(=O)c1ccc2c(c1)OCCO2 | 8.86% (inactive)
19 | CCOc1ccc(CN(C)C(=O)CCc2ccc(S(=O)(=O)N3CCCCCC3)cc2)cc1 | -5.71% (inactive)
20 | CNC(=O)c1c(NC(=O)CS(=O)(=O)c2ccccc2)sc(C)c1C | 2.6% (inactive)
21 | OC1CCCN(C(=S)Nc2ccc(SC(F)F)cc2)C1 (stereo not drawn) | 21.9% (inactive)
22 | Cc1ccc(NC(=O)CSc2nc(=O)n(CCN(C)C)c3c2CCCC3)cc1Cl | -8.42% (inactive)
23 | COC(=O)c1cc2occc2n1CC(=O)N(C)C1CCCCC1 | 15.2% (inactive)
24 | CN1CCN(c2cc(N3CCc4ccccc4C3)c(F)cc2[N+](=O)[O-])CC1 | -1.87% (inactive)

Row | Compound | inhibition
25 | COc1ccc(Br)c(C(=O)NNC(=O)c2ccc(NS(=O)(=O)c3cccs3)cc2)c1 | 2.76% (inactive)
26 | C(C#CCN1CCOCC1)#CCN1CCOCC1 | 5.57% (inactive)
27 | CCc1ccccc1Nc1nc(N)nc(CSc2nnnn2C)n1 | 0.07% (inactive)
28 | CSCCC(NC(=O)/C(=C\c1ccc(Cl)cc1)NC(=O)c1ccccc1)C(=O)O (stereo not drawn) | 1.24% (inactive)
29 | COc1ccc(-n2c(C)c3c(OC)cccc(=O)c3c2C)cc1 | 32.9% (inactive)
30 | CCOc1ccccc1-c1cc(-c2ccccc2)nc2c1c(=O)n(C)c(=O)n2C | -7.81% (inactive)
31 | COc1cccc(=O)c2c(C)n(-c3cc(C)cc(C)c3)c(C)c12 | 21.8% (inactive)
32 | CCOc1ccccc1C(c1c(C)n(C)n(-c2ccccc2)c1=O)c1c(C)n(C)n(-c2ccccc2)c1=O | -1.18% (inactive)
33 | COc1ccc(CNC(=O)Cn2cnc3c(OCc4ccccc4)ncnc32)cc1 | -3.17% (inactive)
34 | Cc1ccc(S(=O)(=O)Nc2ccccc2-c2ccccc2)cc1 | -0.15% (inactive)
35 | Cc1ccc(S(=O)(=O)c2c(C)nn(C(C)(C)C)c2OC(=O)CC(C)C)cc1 | -0.23% (inactive)
36 | CCN1CCN(C(=O)Cn2cnc3sc(C)c(S(=O)(=O)N4CCN(c5ncccn5)CC4)c3c2=O)CC1 | 6.94% (inactive)
37 | CN=c1scc(-c2ccccc2F)n1/N=C/c1ccc[nH]1 | 3.11% (inactive)
38 | CN=c1scc(C)n1/N=C/c1cc(Br)c(O)c(OC)c1 | 17.7% (inactive)
39 | CCN=c1scc(-c2cccs2)n1/N=C/c1cc(OC)ccc1O | 11.2% (inactive)
40 | COCCN=c1scc(-c2cccs2)n1/N=C(\C)c1ccco1 | -4.46% (inactive)
41 | CCOc1ccc(C(=O)NCC(C)C)cc1 | 1.08% (inactive)
42 | Cc1ccc(C)c(NC(=O)N2CCc3ccccc3C2)c1 | -0.5% (inactive)
43 | Cc1cc(C)n(CC2CC(=O)N(c3ccc(Cl)cc3)C2=O)n1 (stereo not drawn) | -0.66% (inactive)
44 | CC(=O)N1CCN(C(=O)c2ccc(Oc3ccccc3)cc2)CC1 | -9.55% (inactive)
45 | Cc1ccc(N2C(=O)CN(Cc3sccc3C)C2=S)cc1C | 8.31% (inactive)
46 | CC1C/C=C/C=C/C=C/C=C/C(O[C@@H]2O[C@H](C)[C@@H](O)[C@H](N)[C@@H]2O)CC2OC(O)(CC(O)CC3OC3/C=C/C(=O)O1)CC(O)C2C(=O)O (stereo partly drawn) | -4.31% (inactive)
47 | COc1ccc(C(=O)O/N=C(\N)c2ccccc2)c(OC)c1 | 2.57% (inactive)
48 | O=C1NC2(CCCCC2)C(=O)N1Cc1cc(=O)n2ccsc2n1 | -0.24% (inactive)

Row | Compound | inhibition
49 | CC(C(=O)NCc1ccc2c(c1)OCO2)c1ccc([N+](=O)[O-])cc1 (stereo not drawn) | 6.03% (inactive)
50 | CNc1ncnc(Sc2nc(N)nc3nc[nH]c23)c1[N+](=O)[O-] | 16.1% (inactive)
51 | Nc1nc(SCc2ccccc2)c2[nH]cnc2n1 | -9.37% (inactive)
52 | CC1(C)C2C(Cl)(Cl)C2(C)c2ccccc2N1C=O (stereo not drawn) | -2.3% (inactive)
53 | COc1ccc(-c2nc3ccccc3n2OCC(=O)O)cc1 | 15.9% (inactive)
54 | COc1ccc(-c2nc3ccccc3n2OC(C)C(=O)O)cc1 (stereo not drawn) | -3.4% (inactive)
55 | Cn1[nH]c(C(F)(F)F)c(C=NCc2ccc(Cl)cc2)c1=O | -4.02% (inactive)
56 | COc1cccc(-c2cc3c(=O)n(-c4ccccc4)c(=S)[nH]c3s2)c1 | -16.9% (inactive)
57 | Cc1c(C)n2c3c(cccc13)CC2 | 3.05% (inactive)
58 | O=C(Nc1cccc(C(F)(F)F)c1)c1ccco1 | -3.65% (inactive)
59 | CC(=O)c1ccc(NC(=O)c2cccc(NC(=O)c3ccccc3)c2)cc1 | -13.5% (inactive)
60 | O=C(c1ccccc1)c1ccc2nc(-c3ccco3)c(-c3ccco3)nc2c1 | 3.26% (inactive)
61 | O=C(Nc1cccc(-c2nnc(-c3ccco3)o2)c1)c1ccccc1 | -5.38% (inactive)
62 | O=C(Nc1ccccc1)c1cccc(C(F)(F)F)c1 | 0.71% (inactive)
63 | O=C(Nc1ccc(N2CCOCC2)cc1)c1ccc2nc(-c3ccco3)c(-c3ccco3)nc2c1 | 10.5% (inactive)
64 | COc1ccc2cc(C3=CC(=O)CC(C)(C)C3=O)ccc2c1 | 4.18% (inactive)
65 | Cc1cc(C)nc(-n2ncc3c2CCCC3=O)n1 | -7.41% (inactive)
66 | COc1ccc([C@@H]2C[C@H]3[C@@H](CN2S(=O)(=O)c2ccccc2)C(=O)C[C@@H](c2ccccc2F)N3S(=O)(=O)c2ccc(C)cc2)cc1 | -4.64% (inactive)
67 | CC1CCOC2(O1)C(=O)N(CN1CCN(c3cccc(Cl)c3)CC1)c1ccccc12 (stereo not drawn) | 16.9% (inactive)
68 | Cc1ccc(Nc2nc(=O)[nH]nc2C)cc1 | 23.2% (inactive)
69 | COCCNC(C(=O)Nc1ccc([N+](=O)[O-])cc1Br)c1ccccc1 (stereo not drawn) | -2.09% (inactive)
70 | Cc1noc(NS(=O)(=O)c2ccc(NC(=O)CCCOc3ccc(Cl)cc3Cl)cc2)c1C | 2.83% (inactive)
71 | Cc1nnc(NC(=O)CSc2nnc(NC(=O)C(C)(C)C)s2)s1 | 22.2% (inactive)
72 | C=CCSc1nnc(NC(=O)CSc2ccccn2)s1 | -2.29% (inactive)

Row | Compound | inhibition
73 | C#CCOCCOCCOCCNc1nc(N2CCN(C(=O)[C@H](Cc3ccc(O)cc3)n3cc([C@@H](N)C(C)CC)nn3)CC2)nc(N2CCN(C(=O)[C@H](CCCCN)n3cc([C@@H](N)CO)nn3)CC2)n1 (stereo partly drawn) | -12.6% (inactive)
74 | O=C(COc1c(F)c(F)cc(F)c1F)NNC(=O)CC1CCS(=O)(=O)C1 (stereo not drawn) | -4.18% (inactive)
75 | CC1CN(S(=O)(=O)c2cccc(C(=O)OCC(=O)NCc3ccccc3)c2)CC(C)O1 (stereo not drawn) | -6.28% (inactive)
76 | Cc1ccc(N2C(=O)c3ccccc3C2C(=O)c2cc(C)ccc2O)cc1 (stereo not drawn) | 30.2% (inactive)
77 | COc1ccc(N2C(=O)c3ccccc3NC2c2ccccc2O)cc1 (stereo not drawn) | -3.39% (inactive)
78 | CC(=O)SC1CC(=O)N(c2ccc(C(C)(C)C)cc2)C1=O (stereo not drawn) | -11.1% (inactive)
79 | O=C(NCCc1ccccc1)c1cc(-c2ccco2)on1 | 25.6% (inactive)
80 | COc1ccc(C(=O)NCc2ccccn2)cc1 | 19.1% (inactive)
81 | O=C(NCCc1ccccc1)c1ccc2nccnc2c1 | 28.7% (inactive)
82 | COc1ccc(CCNC(=O)c2cc(-c3ccco3)on2)cc1OC | -1.47% (inactive)
83 | O=C(NCCc1ccccc1)c1coc(=O)c(Br)c1 | -22.2% (inactive)
84 | CCc1nc2ccc(C(=O)NCCc3ccc(OC)c(OC)c3)cc2nc1CC | 0.19% (inactive)
85 | O=C(NCc1ccccn1)c1ccc(NC(=O)c2ccco2)cc1 | 1.9% (inactive)
86 | O=C(NCc1ccccn1)c1ccc(=O)oc1 | 11.6% (inactive)
87 | CCN(Cc1ccc(NC(C)=O)cc1)CC1CCCN(CCc2cccc(OC)c2)C1 (stereo not drawn) | 3.62% (inactive)
88 | O=C(Cn1nnc(-c2ccccc2Cl)n1)Nc1cccc(S(=O)(=O)N2CCCC2)c1 | -4.6% (inactive)
89 | COC(=O)c1ccccc1NC(=O)Nc1ccc(Cl)cn1 | -0.47% (inactive)
90 | O=C(NCc1ccccc1)c1ccc2nccnc2c1 | -2.53% (inactive)
91 | CCc1nc2ccc(C(=O)NCc3ccccc3)cc2nc1CC | 13.9% (inactive)
92 | CC(C(=O)N1CCN(c2ccc(Cl)cc2)CC1)c1ncc(C(F)(F)F)cc1Cl (stereo not drawn) | -3.01% (inactive)
93 | Cc1ccc(S(=O)(=O)NCc2nnc(SCC(=O)Nc3cccc(C)c3C)n2C)cc1 | -1.43% (inactive)
